PubChem BioAssay
Records with an inconclusive call do not appear. The source made the active and inactive calls. Unless noted, the rule behind the calls is not given here.

How the values were obtained:
[1] = stimulators of insulin release from INS-1E, primary screen, cell-based, 5 mM glucose, NPC library (AID 1117329;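 active = compound raises insulin release from rat beta cells at 5 mM glucose, no numeric limit stated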); settings: rat INS-1E insulin secretion, at 10 µM, stronger effect = higher value
[2] = growth inhibition of GSK3B-pretreated HCT116 cells – cell-based, CellTiter-Glo, 0.2 to 20 µM (AID 1117336;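 active = compounds lowering colon cancer cell viability after pretreatment blocking the GSK3B kinase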); settings: HCT116 viability after GSK3B inhibitor, at 20 µM, stronger effect = higher value
[3] = inhibition of endothelial tube formation, primary screen, imaging, VEGF stimulated, CD31 staining, tube area, NPC library (AID 1117340;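 active = compound that reduces growth-factor-driven endothelial tube area in a mixed cell culture, no cutoff stated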); settings: VEGF-stimulated ADSC/ECFC co-culture, at 10 µM, stronger effect = higher value
[4] = glucagon-like peptide 1 release enhancers, primary assay, NCI-H716 cell line, NPC library (AID 1117341;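 active = compound raises GLP1 secretion from the human gut endocrine cells, with no numeric limit stated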); settings: NCI-H716 cells, at 10 µM, stronger effect = higher value
[5] = HCT116 colon cancer cell growth inhibition, primary screen, CellTiter-Glo luminescence, NPC library (AID 1117342;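 active = compounds that lower survival of HCT116 colon cancer cells in the luminescence readout, no numeric limit stated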); settings: at 20 µM (top of the series)
[6] = CellTiter-Glo luminescent readout of SW480 viability loss, NPC library primary (AID 1117343;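 active = compounds that lower viability of the colon cancer cells in the luminescence readout, with no numeric limit stated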); settings: CellTiter-Glo luminescence; at 20 µM (top of the series)
[7] = decreased DLD-1 cellular survival, CellTiter-Glo luminescent readout, NPC compound collection, primary HTS (AID 1117346;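 active = compounds that lower survival of DLD-1 colon cancer cells in the luminescence readout, no cutoff given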); settings: DLD-1 viability, CellTiter-Glo luminescence; at 20 µM (top of the series)
[8] = modulation of C. elegans fzo-1 (AID 1259413);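 note: fzo-1 mutant C. elegans worms in liquid wells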; settings: C. elegans fzo-1 modulator screen, mean read-out; stronger effect = higher value
[9] = differential killing of epithelial or mesenchymal cells, primary screen, imaging, PC-3E GFP, TEM4-18 mCherry, co-culture (AID 1345086;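 active = compounds killing one labelled cell type while sparing the other, by normalised counts and ratio limits, not self-fluorescent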;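 for all read-outs here: cells exposed to compound for 72 h before imaging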;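 for red/green cell ratio (normalised): normalised mesenchymal count divided by normalised epithelial count so high means epithelial killing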); settings: imaging cell counts, at 1 µM; for red/green cell ratio (normalised): actives lie on both sides, counts scaled to control wells, 1 = unselective
[10] = growth inhibition of DIPG glioma cells, dose response, cell-based, SU-DIPG-XVII, MIPE5.0, CellTiter-Glo, qHTS (AID 1347060; cut-off not given, nearly all actives have AC50 up to about 26 µM;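 for AC50: cells exposed to compound for 48 hours before viability readout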); settings: SU-DIPG-XVII viability, CellTiter-Glo ATP luminescence
[11] = growth inhibition of DIPG glioma cells, dose response, cell-based, SU-DIPG-XIII, MIPE4.0, CellTiter-Glo, qHTS (AID 1347061; cut-off not given, nearly all actives have AC50 up to about 37 µM;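 note: cells exposed to compound for 48 hours before readout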); settings: SU-DIPG-XIII viability, CellTiter-Glo ATP luminescence
[12] = growth inhibition of DIPG glioma cells, dose response, cell-based, JHH-DIPG-1, MIPE4.0, CellTiter-Glo, qHTS (AID 1347062; cut-off not given, nearly all actives have AC50 up to about 27 µM;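 for AC50: cells exposed to compound for two days before readout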); settings: JHH-DIPG-1 viability, CellTiter-Glo ATP luminescence
[13] = growth inhibition of DIPG glioma cells, dose response, cell-based, SU-DIPG-XIII, MIPE5.0, CellTiter-Glo, qHTS (AID 1347064; cut-off not given, nearly all actives have AC50 up to about 23 µM); settings: SU-DIPG-XIII viability, CellTiter-Glo ATP luminescence
[14] = growth inhibition of DIPG glioma cells, dose response, cell-based, SU-DIPG-IV, MIPE4.0, CellTiter-Glo, qHTS (AID 1347063; cut-off not given, nearly all actives have AC50 up to about 30 µM;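 note: compound exposure lasted 48 hours before the viability readout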); settings: SU-DIPG-IV viability, CellTiter-Glo ATP luminescence
[15] = test system: Aerobactin synthetase IucA (Klebsiella pneumoniae); test: IucA aerobactin synthetase inhibitors, biochemical, Tocris library, absorbance (AID 1345561); settings: purified IucA enzyme assay, absorbance (OD) read-out; stronger effect = lower value;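 tested at 8 µM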;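 note: 100% = enzyme without compound and 0% = no enzyme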
[16] = measured here: epithelial PC-3E GFP cell survival
[17] = measured here: mesenchymal TEM4-18 mCherry cell survival

O=C(O)CCNC(=O)c1ccc(N=Nc2ccc(O)c(C(=O)O)c2)cc1
1.19: normalised cell number [9, 16]
1.21: normalised cell number [9, 17]
active: viability decrease (inhibition) [6] 57.8%
inactive: insulin secretion stimulation [1] 5.4% | viability decrease [2] 5.2% | tube area decrease [3] 11.5% | GLP1 secretion stimulation [4] 1.6% | inhibition of viability [5] 6.1% | viability decrease (inhibition) [7] 6.7% | mean signal [8] 240 | red/green cell ratio (normalised) [9] 1.02 | outcome [10] | outcome [11] | outcome [12] | outcome [13]

CC(N)C12CC3CC(CC(C3)C1)C2 (stereo not drawn)
1.11: normalised cell number [9, 16]
inactive: insulin secretion stimulation [1] 11% | viability decrease [2] -3.4% | tube area decrease [3] 15.2% | GLP1 secretion stimulation [4] -0.1% | inhibition of viability [5] 7.6% | viability decrease (inhibition) [7] 6.65% | mean signal [8] 212 | red/green cell ratio (normalised) [9] 0.95 | outcome [10] | outcome [11] | outcome [12] | outcome [14] | outcome [13]
1.06: normalised cell number [9, 17]
active: viability decrease (inhibition) [6] 60.8%

NC1CCN(c2cccc(Cl)n2)CC1
inactive: insulin secretion stimulation [1] -0.7% | viability decrease [2] -6.2% | tube area decrease [3] 3.8% | GLP1 secretion stimulation [4] 3.8% | inhibition of viability [5] 14.7% | viability decrease (inhibition) [6] 28.7% | viability decrease (inhibition) [7] -9.7% | mean signal [8] 216 | remaining activity [15] 113%

Cc1[nH]c(=O)c(C#N)cc1-c1ccncc1
1.05: normalised cell number [9, 16]
inactive: insulin secretion stimulation [1] 0.8% | viability decrease [2] -19.7% | tube area decrease [3] 4% | GLP1 secretion stimulation [4] 0% | inhibition of viability [5] 16.6% | viability decrease (inhibition) [6] -4.9% | viability decrease (inhibition) [7] -6.1% | mean signal [8] 234 | red/green cell ratio (normalised) [9] 1.2 | outcome [10]
1.26: normalised cell number [9, 17]

CC(c1cc2ccccc2s1)N(O)C(N)=O (stereo not drawn)
1.01: normalised cell number [9, 17]
inactive: insulin secretion stimulation [1] -0.1% | viability decrease [2] -6.5% | tube area decrease [3] -39.9% | GLP1 secretion stimulation [4] -1.4% | inhibition of viability [5] -15.9% | viability decrease (inhibition) [6] 9.4% | viability decrease (inhibition) [7] -3.8% | mean signal [8] 255 | red/green cell ratio (normalised) [9] 0.83 | outcome [11] | outcome [12] | outcome [14]
1.22: normalised cell number [9, 16]

COC1=C(OC)C(=O)C(CCCCCCCCCCO)=C(C)C1=O
inactive: insulin secretion stimulation [1] 2.2% | GLP1 secretion stimulation [4] 2.2% | mean signal [8] 254 | red/green cell ratio (normalised) [9] 0.83 | outcome [10]
active: viability decrease [2] 118% | tube area decrease [3] 66.9% | inhibition of viability [5] 94.2% | viability decrease (inhibition) [6] 120% | viability decrease (inhibition) [7] 82.7%
1.18: normalised cell number [9, 16]
0.98: normalised cell number [9, 17]

Cc1cn([C@H]2C=C[C@@H](CO)O2)c(=O)[nH]c1=O
inactive: insulin secretion stimulation [1] 4.4% | viability decrease [2] -0.2% | tube area decrease [3] -1.6% | GLP1 secretion stimulation [4] -0.3% | inhibition of viability [5] 1.2% | viability decrease (inhibition) [6] -4.8% | viability decrease (inhibition) [7] -8.9% | mean signal [8] 233 | red/green cell ratio (normalised) [9] 0.8 | outcome [11] | outcome [12] | outcome [14]
1.09: normalised cell number [9, 17]
1.35: normalised cell number [9, 16]

CCCc1nc(C)c2c(=O)[nH]c(-c3cc(S(=O)(=O)N4CCN(CC)CC4)ccc3OCC)nn12
active: AC50 [11] 13.2 µM | AC50 [12] 18.7 µM | AC50 [14] 4.18 µM
inactive: insulin secretion stimulation [1] -0.4% | viability decrease [2] -11.4% | tube area decrease [3] -2.1% | GLP1 secretion stimulation [4] 0.1% | inhibition of viability [5] 23.1% | viability decrease (inhibition) [6] 14.2% | viability decrease (inhibition) [7] -13.5% | mean signal [8] 298 | red/green cell ratio (normalised) [9] 0.94 | outcome [10] | outcome [13]
1.03: normalised cell number [9, 17]
1.1: normalised cell number [9, 16]

CC(C)c1nc(CN(C)C(=O)N[C@H](C(=O)N[C@@H](Cc2ccccc2)C[C@H](O)[C@H](Cc2ccccc2)NC(=O)OCc2cncs2)C(C)C)cs1
inactive: insulin secretion stimulation [1] 0.2% | viability decrease [2] 33.5% | tube area decrease [3] -13.5% | GLP1 secretion stimulation [4] -0.8% | viability decrease (inhibition) [6] 4.9% | viability decrease (inhibition) [7] 19.4% | mean signal [8] 246 | red/green cell ratio (normalised) [9] 1.06 | outcome [11] | outcome [12]
1.14: normalised cell number [9, 16]
active: inhibition of viability [5] 67.7%
1.21: normalised cell number [9, 17]

C[C@@H]1CN(CCCn2c3ccccc3c3ccccc32)C[C@H](C)N1
active: viability decrease [2] 97.5% | tube area decrease [3] 48.2% | GLP1 secretion stimulation [4] 20% | inhibition of viability [5] 107% | viability decrease (inhibition) [6] 128% | viability decrease (inhibition) [7] 82.7%
inactive: insulin secretion stimulation [1] 16.2% | mean signal [8] 203 | remaining activity [15] 123%

NS(=O)(=O)Cc1noc2ccccc12
inactive: insulin secretion stimulation [1] -1.7% | viability decrease [2] -1.75% | tube area decrease [3] 3.7% | GLP1 secretion stimulation [4] 2.1% | inhibition of viability [5] 4.9% | viability decrease (inhibition) [6] 44.2% | viability decrease (inhibition) [7] 24.9% | mean signal [8] 260 | remaining activity [15] 96.2%

CCCN[C@H]1CCc2nc(N)sc2C1
active: viability decrease (inhibition) [6] 51.7%
inactive: insulin secretion stimulation [1] -3.1% | viability decrease [2] 7.2% | tube area decrease [3] -9.5% | GLP1 secretion stimulation [4] 2.6% | inhibition of viability [5] 5.4% | viability decrease (inhibition) [7] 38.1% | mean signal [8] 239 | red/green cell ratio (normalised) [9] 0.69 | outcome [10] | outcome [11] | outcome [12] | outcome [13]
1.3: normalised cell number [9, 16]
0.89: normalised cell number [9, 17]

CC[C@@]1(O)C(=O)OCc2c1cc1n(c2=O)Cc2cc3c(CN(C)C)c(O)ccc3nc2-1
active: viability decrease [2] 61.2% | tube area decrease [3] 107% | inhibition of viability [5] 52.2% | viability decrease (inhibition) [6] 75% | viability decrease (inhibition) [7] 67.8% | AC50 [10] 0.0525 µM | AC50 [12] 8.33 µM | AC50 [14] 0.332 µM
0.19: normalised cell number [9, 16]
inactive: insulin secretion stimulation [1] 0.5% | GLP1 secretion stimulation [4] -4.3% | mean signal [8] 251 | red/green cell ratio (normalised) [9] 1.81
0.34: normalised cell number [9, 17]
